Screens deposited in PubChem by National Center for Advancing Translational Sciences (NCATS).
Rows were chosen to be rich in hits. Some 12% of all compounds tested hit in one or more screens of this group.
BAZ2B inh – inhibitors of human BAZ2B bromodomain. Q9UIF8. AlphaScreen BAZ2B-H3K14Ac peptide displacement. Potency, µM (series often up to 114 µM), without a hit: top-dose activity change, negative = inhibition, most hits filed as inhibitors. 360,000 compounds, 4.4% hits; also: % is scaled to controls: 0 for no effect and ±100 for the full control effect; nearly all actives have a fitted effect of over 60% in size
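AlphaScreen displacement: compounds (up to 110uM) incubated 30 min at room temperature with a preformed 50 nM BAZ2B/50 nM biotinylated H3K14Ac peptide complex in PBS pH 7.4 with Tween-20. Donor and acceptor beads at 10 ug/mL final added, 20 min light-protected before reading.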
G9a inh – inhibitors of human histone lysine methyltransferase G9a; Q96KQ7; G9a H3K9 monomethylation, AlphaScreen, 2 h; Potency, µM (series often up to 102 µM), inactives show at the highest dose activity, negative = inhibition, hits mostly inhibitors; 350,000 compounds, 8.8% hits; also: % is scaled to controls: 0 for no effect and ±100 for the full control effect; nearly all actives have a fitted effect of over 75% in size
Target sequence (Q96KQ7 913-1193 limits assumed): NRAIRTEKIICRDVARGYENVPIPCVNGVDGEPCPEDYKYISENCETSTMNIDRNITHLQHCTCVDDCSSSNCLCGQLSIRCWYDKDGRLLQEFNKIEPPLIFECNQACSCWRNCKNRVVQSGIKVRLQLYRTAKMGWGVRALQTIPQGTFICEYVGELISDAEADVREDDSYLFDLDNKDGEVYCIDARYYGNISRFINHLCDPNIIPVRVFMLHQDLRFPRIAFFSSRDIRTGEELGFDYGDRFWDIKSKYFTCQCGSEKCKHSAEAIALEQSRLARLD
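Quantitative HTS format: methyltransferase activity on a biotin-tagged H3K9 peptide is measured by AlphaScreen, using a rabbit anti-monomethyl-H3K9 antibody with streptavidin donor and anti-IgG acceptor beads. Final levels are 20 nM enzyme, 500 nM peptide, 20 uM SAM; 2 h RT.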
JMJD2A Tudor inh – inhibitors of human JMJD2A Tudor domain; AlphaScreen JMJD2A-Tudor / H3K4me3 peptide binding; AID 504339; Potency, µM (top dose mostly 114 µM), for inactives: at the highest dose activity change, negative = inhibition, most hits filed as inhibitors; O75164; 390,000 compounds, 4.4% hits; also: % is scaled to controls: 0 for no effect and ±100 for the full control effect; nearly all actives have a fitted effect of over 50% in size
HP1b binding inh – inhibitors of HP1-beta chromodomain binding to methylated histone tails. AlphaScreen HP1-beta / biotin-H3K9me3 peptide binding. AID 540317. P83916. Potency, µM (highest dose often 114 µM), for the others: at the highest dose activity change, negative = inhibition, most hits filed as inhibitors. 390,000 compounds, 0.56% hits; also: nearly all actives have a fitted effect of over 70% in size
Target sequence (P83916 whole entry, looked up): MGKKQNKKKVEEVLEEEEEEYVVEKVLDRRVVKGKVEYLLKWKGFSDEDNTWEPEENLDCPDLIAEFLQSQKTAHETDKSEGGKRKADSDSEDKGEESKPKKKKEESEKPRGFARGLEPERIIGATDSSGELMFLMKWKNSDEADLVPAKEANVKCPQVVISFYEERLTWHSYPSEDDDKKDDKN
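Compound inhibition of the preformed complex between 50 nM HP1-beta and 50 nM biotinylated H3K9me3 peptide was read by AlphaScreen. Buffer was PBS pH 7.4 with 0.01% Tween-20. Incubations ran 30 min at room temperature, with 10 ug/mL donor/acceptor beads.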
Sfp inh – blocks B. subtilis Sfp PPTase activity; Biochemical Sfp PPTase activity, qHTS; Potency, µM, for inactives: largest response in the series, negative = inhibition, hits mostly inhibitors; 310,000 compounds, 3.5% hits;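 also: the enzyme is Sfp with the accession as filed and its product quenches rhodamine fluorescence; 0% = enzyme reaction without inhibitor and -100% = no enzyme wells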
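Step 1, compound plus 15 nM Sfp-PPTase, 15 min, room temperature. Step 2, add rhodamine-CoA (5 uM) and BHQ-2-YbbR (12.5 uM). Step 3, read 525/598 nm fluorescence at 0 and 30 min.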
An asterisk follows results filed as active; u = inconclusive; x = not tested or not shown; [ ] = remark or other dose. Calls follow the shape of the dose curve; as a rule, active = well fitted curve in the direction sought with a large enough effect; inconclusive = small, poorly fitted or top-dose-only effect, or another doubt; inactive = no such curve, though single readings can be large; an effect the other way counts as inactive or inconclusive. Potency is read from the fitted curve at half-maximal effect.

SMILES	BAZ2B inh	G9a inh	JMJD2A Tudor inh	HP1b binding inh	Sfp inh
COc1ccc2c(c1)NC(c1ccc(N(C)C)cc1)c1cccn1-2 (centres undefined)	-3%	79µM*	21%	102%	u
Cc1nn(-c2ccccc2)c(N)c1N=Nc1cccc(S(=O)(=O)N2CCOCC2)c1	28µM*	u	u	u	5%
CCc1c(C)sc(NC(=O)c2cc3nc(-c4ccc(OC)cc4)cc(C(F)(F)F)n3n2)c1C(=O)OC	2%	u	-14%	34%	x
COc1cc(CNC2CCCc3ccccc32)cc(OC)c1OC (centres undefined)	71µM*	u	10µM*	u	50µM*
O=C(NCc1n[nH]c(=S)n1-c1ccc(Cl)c(Cl)c1)c1ccc(S(=O)(=O)N2CCCCC2)cc1	-27%	8.9µM*	-29%	14%	-3%
CCc1nnc(NC(=O)CSC(=S)N2CCOCC2)s1	-4%	4%	10%	31%	6%
CCOC(=O)c1cc2c(ccn2C)n1Cc1cc(C)ccc1C	50µM*	50µM*	25µM*	u	-10%
Cc1ccc(-n2nc(C)c(/C=N/n3c(C)n[nH]c3=S)c2Cl)cc1	7%	3.2µM*	-20%	30%	6%
CCSc1ccc2nnc(-c3cccs3)n2n1	-27%	u	-16%	20%	5%
COc1cc(-c2nnc(SCC(=O)NCc3ccccc3Cl)o2)cc(OC)c1OC	0%	1%[59 µM]	-16%	22%	x
COC(=O)c1sccc1S(=O)(=O)N(CC(=O)Nc1ccccc1F)c1ccccc1	-10%	6%[59 µM]	-19%	1%	x
Cc1cccc(NC(=O)CSc2nc(-c3ccco3)nc3cc(=O)[nH]n23)c1	79µM*	14%[12.7 µM]	-20%	27%	x
Nc1c(C(=O)Nc2ccc(Br)cc2)sc2nc(-c3ccncc3)ccc12	-20%	-24%[59 µM]	-13%	85%	x
CCCCNC(=O)Cn1c(SCc2cccc(F)c2)nc2ccncc21	x	x	-12%[57.1 µM]	23%[57 µM]	x
O=C(NCc1ccco1)/C(=C\c1ccco1)NC(=O)c1ccccc1Cl	-1%	u	-21%	-24%	7%
Cc1cccc2cc(C(c3nnnn3C(C)(C)C)N(Cc3ccco3)CC3CCCO3)c(=O)[nH]c12 (centres undefined)	50µM*	50µM*	25µM*	16µM*	12%
COc1ccc2c(c1)CCc1c(C(=O)NCc3cccnc3)noc1-2	15%	40µM*	-1%	23%	-7%
CC1N(C)c2cc(NC(=O)c3ccco3)ccc2C1(C)C (centres undefined)	50µM*	u	u	-11%	-24%
Cc1cccc(N=C2NN=C(c3c(C)[nH]c4ccccc34)CS2)c1	u	u	45µM*	-34%	40µM*
O=C(CCC1N=C2c3ccccc3N=C(SCc3cccc(F)c3)N2C1=O)NCc1cccs1 (centres undefined)	-6%	-2%[59 µM]	79µM*	-2%	x
COc1ccccc1-n1c(CNC(=O)c2ccco2)n[nH]c1=S	-2%	25µM*	u	42%	-2%
COc1cc(/C=C/c2ccc3cccc(O)c3n2)cc(OC)c1OC	0%	33%	-20%	2%[57 µM]	8%
COc1ccc(/C=C\C(=O)Nc2ccccc2C(=O)O)cc1OC	x	x	x	x	26%
COCCNC(=O)c1cc(Br)ccc1Cl	-7%	2%[59 µM]	-6%	28%	6%
O=C(COc1c(Br)cc(Br)cc1Br)N/N=C/c1ccco1	-38%	6%[0.501 µM]	-13%	50%	6%
SMILES	BAZ2B inh	G9a inh	JMJD2A Tudor inh	HP1b binding inh	Sfp inh
Cc1cc(C)nc(SCc2nnc(SCC(=O)Nc3nc(-c4ccccc4)cs3)n2C)n1	9%	0%[59 µM]	-7%[11.4 µM]	-28%	-14%
CCOC(=O)/C=C1\Nc2ccccc2OC1=O	u	11%[59 µM]	-10%	31%	50µM*
COc1cc(/C=C/CN2CCC(CO)(CC3CCCCO3)CC2)ccc1O (centres undefined)	-24%	56µM*	-16%	2%	13%
CCc1nn2c(=O)cc(NC3CNC3)nc2s1	x	x	-16%	x	x
COc1cccc(C2=NN(C(=O)c3cccs3)C(O)(C(F)(F)F)C2)c1 (centres undefined)	-2%	13%[59 µM]	-17%	40%	45µM*
O=C(NCCc1ccc(F)cc1)c1ccc(S(=O)(=O)N2CCCC2)cc1	10%	-9%[2.33 µM]	0%	64%	x
Oc1ccc(N2CCN(c3ncnc4sc(-c5ccccc5)cc34)CC2)cc1	40µM*	3.2µM*	16µM*	u	20µM*
CCCCNC(=O)C(c1ccc(OCC(=O)OC)c(C(=O)OC)c1)N(CCC1=CCCCC1)C(=O)CCCCCN1C(=O)NC(c2ccc(-c3ccccc3)cc2)C(C(=O)OCc2ccccc2)=C1C (centres undefined)	x	x	x	x	32%
COc1ccccc1CNC(=O)C1CCCN(c2nn3cc(-c4ccc(F)cc4)nc3s2)C1 (centres undefined)	-1%	-4%[59 µM]	-5%	11%	x
CC1CN(CCOc2cccc(Oc3ccccc3)c2)CC(C)O1 (centres undefined)	50µM*	10µM*	20µM*	u	15%
O=C1c2ccccc2NC(c2cccc([N+](=O)[O-])c2)N1CCc1ccccc1 (centres undefined)	u	45µM*	u	-12%	6%
CCCN1CCN(CCCNC(=S)Nc2ccc3nc(N4CCN(CC)CC4)cc(C)c3c2)CC1	-8%	35µM*	-1%	4%	14%
CC(/C=N/NC(=O)Cn1cnc2c1c(=O)n(C)c(=O)n2C)=C\c1ccco1	3%	x	-13%	27%	40µM*
COc1ccc(OC)c(CN2CCN(Cc3cc(=O)oc4cc(O)ccc34)CC2)c1	-19%	35µM*	-20%	15%	-2%
O=C(NCc1ccc2c(c1)OCO2)C(=O)NC1CCCCC1	-3%	u	50µM*	u	21%
Cc1ccc(S(=O)(=O)N(Cc2ccccc2)Cc2ccco2)cc1	43%	22%[0.0925 µM]	5%	73%	0%
C[C@H](NC(=O)c1cc2c(cn1)[nH]c1ccccc12)C(=O)O	50µM*	1.4µM*	45µM*	28µM*	8.9µM*
CCOC(=O)c1[nH]c(C)c(C(=O)OC)c1C	-12%	0%	-23%	-5%	9%
CNC(=O)Nc1ccc(Cn2cc(C(F)(F)F)ccc2=O)cc1	-21%	6%	8%	50%	-9%
CCCCC(c1nnnn1CC1CCCO1)N1CCN(c2nc3ccccc3s2)CC1 (centres undefined)	50µM*	28µM*	-18%[11.4 µM]	62%	-10%
O=C(NC(=S)Nc1ccccc1Br)C1CCC1	3%	22%	-10%	34%	4%
